Unmarked numbers belong to inactive results. Records with an inconclusive call do not appear. Active and inactive are the calls of the source. Unless noted, the call rests on the fitted dose curve; in most records, active means well fitted curve in the direction sought with a large enough effect; inconclusive means small, poorly fitted or top-dose-only effect, or another doubt; inactive means no such curve, though single readings can be large; an effect the other way counts as inactive or inconclusive.

Pyruvate kinase PKM (Homo sapiens), sequence (P14618 whole entry, looked up): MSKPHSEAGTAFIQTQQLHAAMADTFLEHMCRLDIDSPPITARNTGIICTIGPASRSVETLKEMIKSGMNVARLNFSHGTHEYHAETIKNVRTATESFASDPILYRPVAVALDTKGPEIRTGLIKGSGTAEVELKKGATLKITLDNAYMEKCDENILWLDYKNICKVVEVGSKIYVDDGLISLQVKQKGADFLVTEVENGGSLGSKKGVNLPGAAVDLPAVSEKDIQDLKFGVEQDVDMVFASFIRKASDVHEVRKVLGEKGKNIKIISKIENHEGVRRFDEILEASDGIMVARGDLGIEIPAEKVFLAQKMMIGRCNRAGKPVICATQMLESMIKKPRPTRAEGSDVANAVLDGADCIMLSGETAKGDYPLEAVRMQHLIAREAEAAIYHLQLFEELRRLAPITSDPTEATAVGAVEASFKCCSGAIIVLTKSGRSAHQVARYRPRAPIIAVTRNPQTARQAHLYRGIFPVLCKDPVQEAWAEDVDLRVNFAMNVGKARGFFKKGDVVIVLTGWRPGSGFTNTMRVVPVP
Alpha-galactosidase (Coffea arabica), sequence (Q42656 whole entry, looked up): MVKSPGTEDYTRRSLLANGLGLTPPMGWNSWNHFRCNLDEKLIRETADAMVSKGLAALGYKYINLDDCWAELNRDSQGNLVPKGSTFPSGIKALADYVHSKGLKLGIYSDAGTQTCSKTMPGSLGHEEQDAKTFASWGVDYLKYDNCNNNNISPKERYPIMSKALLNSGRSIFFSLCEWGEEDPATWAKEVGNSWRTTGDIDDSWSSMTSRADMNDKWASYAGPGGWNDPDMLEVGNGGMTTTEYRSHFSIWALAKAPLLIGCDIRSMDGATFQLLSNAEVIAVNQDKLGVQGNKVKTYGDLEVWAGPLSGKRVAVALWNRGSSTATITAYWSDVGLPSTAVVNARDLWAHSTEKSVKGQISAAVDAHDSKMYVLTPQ

One assay addresses Pyruvate kinase PKM (Homo sapiens) (UniProt P14618). Briefly: qHTS Assay for Activators of Human Muscle Pyruvate Kinase (AID 954; active means well fitted curve in the direction sought with a large enough effect, not every such curve was filed as active;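 further: 0% = uninhibited enzyme and -100% = no enzyme or full thiadiazolimine inhibition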). Conditions: purified human muscle pyruvate kinase, luciferase-coupled luminescence, 1 h; series mostly up to 57.5 µM; activity change, negative = inhibition: at the top concentration. In a few lines:
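Compound pinned into substrate mix (0.5 mM PEP, 0.1 mM ADP), then 0.1 nM PKM2 added; 1 h, RT. Stop/detection luciferase reagent added, luminescence read. Normalized to no-inhibition and no-enzyme or reference-inhibitor controls.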
For orientation: In qHTS, concentration-response curves come from the screen itself.
For `CN[C@@H]1C[C@@H](c2ccc(Cl)c(Cl)c2)c2ccccc21`, the “activity change, negative = inhibition” value is -20.4%.

For the molecule `CC[C@@]1(O)C(=O)OCc2c1cc1n(c2=O)Cc2cc3ccccc3nc2-1`, the “activity change, negative = inhibition” value was -37.8%.

As to `O=C(O)Cc1cnc[nH]1`, the “activity change, negative = inhibition” value is -25%.

In the case of `C[C@]12N[C@H](Cc3ccccc31)c1ccccc12`, the molecule was classed as inactive.

Regarding `Cn1cnc(CCN)c1`, the “activity change, negative = inhibition” value was -17.1%.

`c1ccc(CCCN2CCN(CCOC(c3ccccc3)c3ccccc3)CC2)cc1`: the “activity change, negative = inhibition” value is -22.4%.

With `S=C(NC1CCCCC1)N1CCC(c2cnc[nH]2)CC1`, the “activity change, negative = inhibition” value is -16.6%.

Take `NCCc1c[nH]c2ccc(O)cc12`: the “activity change, negative = inhibition” value is -10.2%.

For the molecule `CCCCc1ccc(C(=O)O)nc1`, the “activity change, negative = inhibition” value is -33.3%.

As for `NCCc1c[nH]c2ccccc12`, the “activity change, negative = inhibition” value is -9.12%.

For `Clc1cnc(Oc2ccc(Oc3ncc(Cl)cc3Cl)cc2)c(Cl)c1`, the “activity change, negative = inhibition” value was -27%.

On to `Cc1nccc2c1[nH]c1ccccc12`, for which the “activity change, negative = inhibition” value is -4.78%.

For the molecule `NCc1cc(=O)[nH]o1`, the “activity change, negative = inhibition” value was -5.02%.

In the case of `O=C1CCCN1CC#CCN1CCCC1`, the “activity change, negative = inhibition” value is -7.82%.

Turning to `CC1=NN=C(c2ccc(N)cc2)c2cc3c(cc2C1)OCO3`, the “activity change, negative = inhibition” value is 0.182%.

Consider `CNCCc1c[nH]c2ccc(O)cc12`, for which the “activity change, negative = inhibition” value was -6.9%.

Turning to `CC(=O)NCCc1c[nH]c2ccccc12`, the “activity change, negative = inhibition” value is -42%.

Regarding `CNCCc1ccc(O)c(O)c1`, the “activity change, negative = inhibition” value was 19.3%.

Regarding `COc1ccc2c(c[n+](C)c3c4cc5c(cc4ccc23)OCO5)c1OC`, the “activity change, negative = inhibition” value is -16.7%.

As to `NC(N)=NOCCC(N)C(=O)O` (centres undefined), the “activity change, negative = inhibition” value is 2.86%.

As for `CCCN(CCC)[C@@H]1CCc2ccc(O)cc2C1`, the molecule was called inactive.

With `O=C(O)CC[N+](=O)[O-]`, the “activity change, negative = inhibition” value is 11.5%.

As for `C#CCOC(=O)C1=CCCN(C)C1`, the “activity change, negative = inhibition” value was -15.7%.

On to `C[C@@H]1O[C@H](C[N+](C)(C)C)C[C@H]1O`, for which the “activity change, negative = inhibition” value is -26.2%.

Regarding `c1ccc2sc(C3(N4CCCCC4)CCCCC3)cc2c1`, the “activity change, negative = inhibition” value was -21.8%.

Regarding `CCCN1CCO[C@@H]2c3cc(O)ccc3OC[C@H]21`, the result was inactive.

As for `Cc1c(C(=O)c2cccc3ccccc23)c2cccc3c2n1[C@H](CN1CCOCC1)CO3`, the “activity change, negative = inhibition” value is -18.5%.

`CC(C)Oc1cccnc1N(C)C1CCN(Cc2ccccc2)CC1`: the “activity change, negative = inhibition” value was -4.05%.

For the molecule `NC(=NCCC[C@H](N)C(=O)O)N[N+](=O)[O-]`, the “activity change, negative = inhibition” value is -16.2%.

For the molecule `Cc1nc(-c2ccc(-c3ccc(C(=O)N4CCc5cc6c(cc54)C4(CCN(C)CC4)CO6)cc3)c(C)c2)no1`, the “activity change, negative = inhibition” value is -23.8%.

Regarding `CCCN1CCC[C@H](c2cccc(O)c2)C1`, the outcome was inactive.

System in the next assay: not listed separately
Briefly: MultiTox-Fluor Cytotoxicity Assay - LYMP1-002 - Live Cells (AID 955).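 Further: cells exposed to compound for 16 hours.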 Further: potency means the concentration at half of the fitted maximal effect. On viability change, negative = cytotoxic: on the % scale 0 is the no-effect control and ±100 the full control effect. Conditions: LYMP1-002 lymphoblastoid live-cell protease fluorescence viability; series mostly up to 46.1 µM; viability change, negative = cytotoxic: at the top concentration. In a few lines: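 In this qHTS viability format, lymphoblastoid cells (LYMP1-002, human) received compound for 16 hr at 37 C. Fluorogenic GF-AFC cleavage by viable cells was detected at 405/510 nm after 1 h at room temperature.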
`O=[N+]([O-])c1c(Cl)c(Cl)cc(Cl)c1Cl`: the “viability change, negative = cytotoxic” value was 2.22%.

Consider `CC(=O)[O][Hg][c]1ccccc1`, for which the Potency is 3.16 µM (active).

As for `Nc1ccc([N+](=O)[O-])cc1`, the “viability change, negative = cytotoxic” value was -9.62%.

Regarding `C=CC(=O)NCNC(=O)C=C`, the “viability change, negative = cytotoxic” value was 5.24%.

The target in the next assay is Alpha-galactosidase (Coffea arabica) (UniProt Q42656). Briefly: Counterscreen for Glucocerebrosidase Inhibitors: qHTS Assay for Coffee Bean alpha-Galactosidase at pH 4.5 (AID 957).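 Further: plate controls were enzyme alone for no effect and no enzyme for full effect.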 Conditions: purified coffee bean alpha-galactosidase, fluorogenic substrate; series mostly up to 76.9 µM; activity change, negative = inhibition: at the top concentration. The method in brief:
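Quantitative HTS of compounds (0.7 nM to 77 uM) against coffee bean alpha-galactosidase at pH 4.5, measuring 4-methylumbelliferone fluorescence released from 80 uM substrate.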
Take `CN[C@@H]1C[C@@H](c2ccc(Cl)c(Cl)c2)c2ccccc21`: the “activity change, negative = inhibition” value is -2.13%.

On to `CC[C@@]1(O)C(=O)OCc2c1cc1n(c2=O)Cc2cc3ccccc3nc2-1`, for which the “activity change, negative = inhibition” value is 20.9%.

Turning to `O=C(O)Cc1cnc[nH]1`, the “activity change, negative = inhibition” value was 2.69%.

For the molecule `C[C@]12N[C@H](Cc3ccccc31)c1ccccc12`, the outcome was inactive.

As to `Cn1cnc(CCN)c1`, the “activity change, negative = inhibition” value is 0.597%.

On to `c1ccc(CCCN2CCN(CCOC(c3ccccc3)c3ccccc3)CC2)cc1`, for which the “activity change, negative = inhibition” value was -10.6%.

Take `S=C(NC1CCCCC1)N1CCC(c2cnc[nH]2)CC1`: the “activity change, negative = inhibition” value is -0.0656%.

On to `NCCc1c[nH]c2ccc(O)cc12`, for which the “activity change, negative = inhibition” value is 0.754%.

Turning to `CCCCc1ccc(C(=O)O)nc1`, the “activity change, negative = inhibition” value is -1%.

As to `NCCc1c[nH]c2ccccc12`, the “activity change, negative = inhibition” value was -2%.

With `Clc1cnc(Oc2ccc(Oc3ncc(Cl)cc3Cl)cc2)c(Cl)c1`, the “activity change, negative = inhibition” value was -4.56%.

In the case of `Cc1nccc2c1[nH]c1ccccc12`, the “activity change, negative = inhibition” value is -2.79%.

For `NCc1cc(=O)[nH]o1`, the “activity change, negative = inhibition” value was 0.326%.

As to `O=C1CCCN1CC#CCN1CCCC1`, the “activity change, negative = inhibition” value was -1.18%.

As to `CC1=NN=C(c2ccc(N)cc2)c2cc3c(cc2C1)OCO3`, the “activity change, negative = inhibition” value is -6.22%.

For the molecule `CNCCc1c[nH]c2ccc(O)cc12`, the “activity change, negative = inhibition” value was 1.17%.

`CC(=O)NCCc1c[nH]c2ccccc12`: the “activity change, negative = inhibition” value is -1.33%.

For `CNCCc1ccc(O)c(O)c1`, the “activity change, negative = inhibition” value was -3.55%.

Consider `COc1ccc2c(c[n+](C)c3c4cc5c(cc4ccc23)OCO5)c1OC`, for which the “activity change, negative = inhibition” value is -4.96%.

Consider `NC(N)=NOCCC(N)C(=O)O` (centres undefined), for which the “activity change, negative = inhibition” value was -1.65%.

For `CCCN(CCC)[C@@H]1CCc2ccc(O)cc2C1`, the call was inactive.

In the case of `O=C(O)CC[N+](=O)[O-]`, the “activity change, negative = inhibition” value was 2.38%.

As for `C#CCOC(=O)C1=CCCN(C)C1`, the “activity change, negative = inhibition” value was 1.34%.

With `C[C@@H]1O[C@H](C[N+](C)(C)C)C[C@H]1O`, the “activity change, negative = inhibition” value was 0.0177%.

For the molecule `c1ccc2sc(C3(N4CCCCC4)CCCCC3)cc2c1`, the “activity change, negative = inhibition” value was -1.98%.

Regarding `CCCN1CCO[C@@H]2c3cc(O)ccc3OC[C@H]21`, the result was inactive.

Consider `Cc1c(C(=O)c2cccc3ccccc23)c2cccc3c2n1[C@H](CN1CCOCC1)CO3`, for which the “activity change, negative = inhibition” value is -20.5%.

With `CC(C)Oc1cccnc1N(C)C1CCN(Cc2ccccc2)CC1`, the “activity change, negative = inhibition” value was -1.99%.

On to `NC(=NCCC[C@H](N)C(=O)O)N[N+](=O)[O-]`, for which the “activity change, negative = inhibition” value was -0.64%.

Regarding `Cc1nc(-c2ccc(-c3ccc(C(=O)N4CCc5cc6c(cc54)C4(CCN(C)CC4)CO6)cc3)c(C)c2)no1`, the “activity change, negative = inhibition” value is -4.58%.

On to `CCCN1CCC[C@H](c2cccc(O)c2)C1`, for which the molecule was classed as inactive.

System in the next assay: not listed separately
Briefly: MultiTox-Fluor Cytotoxicity Assay - LYMP1-002 - Dead Cells (AID 960).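 Further: 0% = DMSO and 100% = tetraoctylammonium bromide; nearly all actives have a fitted effect of over 60% in size.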 The following applies: LYMP1-002 lymphoblastoid cells, dead-cell protease fluorescence; series mostly up to 46.1 µM; cytotoxicity (dead cells): at the top concentration. The method in brief:
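Concentration-dependent increases in membrane-leaked protease activity are quantified in LYMP1-002 cells after 16 hr treatment; values are normalized against DMSO and tetraoctylammonium bromide (15 uM) controls and AC50 derived by Hill modeling.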
For `O=[N+]([O-])c1c(Cl)c(Cl)cc(Cl)c1Cl`, the “cytotoxicity (dead cells)” value was 14.7%.

For the molecule `CC(=O)[O][Hg][c]1ccccc1`, the “cytotoxicity (dead cells)” value is -152%.

Take `Nc1ccc([N+](=O)[O-])cc1`: the “cytotoxicity (dead cells)” value is 26.4%.

Take `C=CC(=O)NCNC(=O)C=C`: the “cytotoxicity (dead cells)” value was 8.64%.

System in a further assay: not listed separately
Briefly: MultiTox-Fluor Cytotoxicity Assay - LYMP1-003 - Live Cells (AID 962).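 Further: cells exposed to compound for 16 hours at 37 °C.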 Further: potency means the concentration at half of the fitted maximal effect.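 On activity change, negative = fewer live cells: 0% = DMSO only and full loss = 92 µM tetraoctylammonium bromide; cytotoxic hits lower the live-cell protease signal.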 Conditions: LYMP1-003 lymphoblastoid cells, MultiTox-Fluor live-cell protease fluorescence; series mostly up to 92.2 µM; activity change, negative = fewer live cells: at the top concentration. In a few lines: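 Human lymphoblastoid line LYMP1-003 in complete culture medium, treated 16 hr with titrated compounds. Viable cells quantified via cell-permeant GF-AFC substrate fluorescence; AC50 derived by Hill fitting.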
Turning to `O=[N+]([O-])c1c(Cl)c(Cl)cc(Cl)c1Cl`, the “activity change, negative = fewer live cells” value is 0.0208%.

`CC(=O)[O][Hg][c]1ccccc1`: the Potency is 3.16 µM (active).

Turning to `Nc1ccc([N+](=O)[O-])cc1`, the “activity change, negative = fewer live cells” value is -17.7%.

Regarding `C=CC(=O)NCNC(=O)C=C`, the “activity change, negative = fewer live cells” value was -5.77%.

(Values after PubChem BioAssay (NCATS).)
